VP16 counter: counter-screen for ROR gamma inhibitors: Gal4-VP16 reporter | Potency, µM (series often up to 53.6 µM), inactives show at the top dose activity, negative = inhibition, hits mostly inhibitors | Drosophila S2 Gal4-VP16 UAS-luciferase, luminescence, 20 h | AID 2546 | 310,000 compounds, 3.5% hits;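 note: Gal4-VP16 expression switched on by copper sulfate through the metallothionein promoter; nearly all actives have a fitted effect of over 50% in size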
DT40 TDP1 no CPT: qHTS for Inhibitors of human tyrosyl-DNA phosphodiesterase 1 (TDP1): qHTS in cells in absence of CPT | DT40 Tdp1-/- hTDP1 cells, no CPT, ATP luminescence, 48 h | Potency, µM (series often up to 46.2 µM), inactives show at the top dose activity change, negative = growth inhibition, most hits filed as inhibitors | 420,000 compounds, 15% hits; note: nearly all actives have a fitted effect of over 55% in size
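Luminescent ATP content (CellTiter-Glo) served as the growth readout. Knockout chicken DT40 cells expressing human TDP1 were exposed to compounds without camptothecin for a minimum 48 hr at 37 °C.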
RORg inh: inhibitors of mouse ROR gamma transcriptional activity; Drosophila S2 Gal4-RORgamma UAS-luciferase reporter, 20 h; AID 2551; P51450; Potency, µM (highest dose often 53.6 µM), for the others: top-dose activity change, negative = inhibition, hits mostly inhibitors; 310,000 compounds, 5.4% hits; note: nearly all actives have a fitted effect of over 60% in size
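Luciferase reporter read in Schneider cells carrying Gal4-RORγ (mouse) and UAS-Photinus luciferase; cells given compound 1 h before 700 uM copper sulfate induction, then incubated 20 h at ambient temperature.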
TDP1 cell CPT: DT40-hTDP1 cell growth loss with CPT; chicken DT40 Tdp1-/-;hTDP1 cells + 20 nM CPT, ATP luminescence, 48 h; Potency, µM (highest dose often 46.2 µM), inactives show top-dose activity change, negative = growth inhibition, actives largely listed as inhibitors; 420,000 compounds, 12% hits; note: nearly all actives have a fitted effect of over 55% in size
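Cell growth measured by CellTiter-Glo luminescence after a minimum 48 h, 37 C compound exposure with 20 nM CPT in Tdp1-knockout DT40 cells stably expressing hTDP1, seeded 400/well; qHTS titration format.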
TDP1 block: TDP1 (human) enzyme inhibition. 350,000 compounds, 0.28% hits. recombinant TDP1, AlphaScreen DNA substrate cleavage. Q9NUW8. Potency, µM (series often up to 130 µM), for inactives: at the top dose activity change, negative = inhibition, usual class: inhibitors; note: nearly all actives have a fitted effect of over 40% in size
Target sequence (Q9NUW8 whole entry, looked up): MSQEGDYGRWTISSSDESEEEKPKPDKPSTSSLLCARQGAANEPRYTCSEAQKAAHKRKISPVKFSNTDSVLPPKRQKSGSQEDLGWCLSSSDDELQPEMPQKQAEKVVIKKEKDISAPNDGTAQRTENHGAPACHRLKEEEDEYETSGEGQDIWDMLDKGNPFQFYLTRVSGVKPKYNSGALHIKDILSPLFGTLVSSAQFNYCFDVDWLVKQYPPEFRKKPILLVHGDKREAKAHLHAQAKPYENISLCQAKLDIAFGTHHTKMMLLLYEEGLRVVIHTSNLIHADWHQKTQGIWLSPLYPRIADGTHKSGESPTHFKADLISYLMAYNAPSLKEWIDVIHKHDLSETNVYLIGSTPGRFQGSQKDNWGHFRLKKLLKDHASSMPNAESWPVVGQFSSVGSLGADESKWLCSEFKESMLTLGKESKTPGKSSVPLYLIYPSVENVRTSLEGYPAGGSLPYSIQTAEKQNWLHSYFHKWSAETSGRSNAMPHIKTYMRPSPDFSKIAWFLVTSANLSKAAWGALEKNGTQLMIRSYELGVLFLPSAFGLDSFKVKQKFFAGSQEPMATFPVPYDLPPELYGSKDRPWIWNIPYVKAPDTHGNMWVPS
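Recombinant E. coli-expressed Tdp1 (1 nM) preincubated with compound 15 min at RT, then 5'-biotin/3'-phosphotyrosine-FITC DNA substrate (15 nM) added for 5 min. AlphaScreen beads (10 ug/ml) added, 10 min RT; tyrosine-FITC cleavage read as signal loss.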
Active calls of the source: *; [ ] = another dose, or the depositor's remark. Only some compounds are listed: those with a hit (about 19% of all), similar ones and a draw of the others. Calls come from the whole dose curve; as a rule, active = well fitted curve in the direction sought with a large enough effect; inconclusive = small, poorly fitted or top-dose-only effect, or another doubt; inactive = no such curve, though single readings can be large; an effect the other way counts as inactive or inconclusive. % is set by controls: 0 for no effect and ±100 for the full control effect; potency is the fitted concentration of half-maximal effect.

What do the screens show for `S=c1[nH]ccn1-c1cccc(Cl)c1`?
VP16 counter: inconclusive; DT40 TDP1 no CPT: -3.5%; RORg inh: 12.6µM*; TDP1 cell CPT: 1.8%; TDP1 block: 0.0%

What do the screens show for `COc1cc(CSc2nnnn2-c2ccc(C)cc2)cc(OC)c1OC`?
VP16 counter: -4.0%[0.365 µM]; DT40 TDP1 no CPT: 5.01µM*; RORg inh: 34.6%; TDP1 cell CPT: 5.8µM*; TDP1 block: 2.6%

What do the screens show for `CC(=O)c1ccc(-c2cnc3c(NC=O)cc(-c4ccc(C(=O)N5CCOCC5)cc4)cn23)cc1`?
DT40 TDP1 no CPT: 20.6µM*; TDP1 cell CPT: 16.4µM*

Results for O=C(c1cc(S(=O)(=O)N2CCN(c3ccccc3)CC2)ccc1Cl)N1CCCC(C(F)(F)F)C1 (configuration not stated) ?
DT40 TDP1 no CPT: inconclusive; TDP1 cell CPT: 14.6µM*

What do the screens show for `CCOc1ccc(C2CC(c3cccc(C)c3)n3ncnc3N2)cc1` (configuration not stated)?
VP16 counter: -16.4%; DT40 TDP1 no CPT: 23.1µM*; RORg inh: inconclusive; TDP1 cell CPT: 13µM*; TDP1 block: 6.5%

What do the screens show for `CC1=C(C(=O)N(C(C)C)C(C)C)CC(CC(=O)NCCCN(C)C)C(=O)N1Cc1ccccc1` (configuration not stated)?
DT40 TDP1 no CPT: 0.1%; TDP1 cell CPT: -1.2%

How did COc1ccc(-c2sc3ccc(N4CCOCC4)cc3c2C#CC(C)(C)O)cc1 do in these assays?
DT40 TDP1 no CPT: 9.2µM*; TDP1 cell CPT: 20.6µM*; TDP1 block: 0.5%

Results for Cc1ccc2ncnc(Nc3ccccc3)c2c1 ?
VP16 counter: 3.2%; DT40 TDP1 no CPT: inconclusive; RORg inh: 12.9%; TDP1 cell CPT: -22.1%; TDP1 block: -5.1%

How did CC(=O)OC1CC2C(C)(C)C(=O)CC[C@]2(C)C2CC[C@]3(C)C(=CC(=O)OC3c3ccoc3)[C@]12C (some centres not stated) do in these assays?
VP16 counter: 0.7%; DT40 TDP1 no CPT: -18.8%; RORg inh: 2.9%; TDP1 cell CPT: 5.2%; TDP1 block: 11.3%[56.1 µM]

What do the screens show for `COc1ccc(C(=O)N2CCN(Cc3ccccn3)CC2)cc1`?
VP16 counter: 1.7%; DT40 TDP1 no CPT: 17.9%; RORg inh: 16.3%; TDP1 cell CPT: 3.7%

What do the screens show for `COc1ccccc1OCCNC(=O)C1CC(=O)N(Cc2ccccc2)C1` (configuration not stated)?
DT40 TDP1 no CPT: 0.6%; TDP1 cell CPT: 3.3%; TDP1 block: 2.0%

Results for S=C(Nc1ccccc1Cl)N(Cc1cccnc1)Cc1ccco1 ?
VP16 counter: 7.9%; DT40 TDP1 no CPT: -12.7%; RORg inh: -16.9%; TDP1 cell CPT: 2.6%; TDP1 block: 5.1%

What do the screens show for `O=[N+]([O-])c1ccc(/C=N/NC(=S)Nc2ccccc2C(F)(F)F)o1`?
VP16 counter: inconclusive; DT40 TDP1 no CPT: 13µM*; RORg inh: 11.2µM*; TDP1 cell CPT: 8.2µM*; TDP1 block: 5.3%

How did CCN(C(=O)c1cc2c(=O)[nH]c3ccc(C)cc3c2s1)c1ccc(OC)cc1 do in these assays?
VP16 counter: 0.4%; DT40 TDP1 no CPT: 9.2µM*; RORg inh: 16.2%; TDP1 cell CPT: 29.1µM*; TDP1 block: 3.6%

Results for N#CC1=C(O)CCCn2c1nc1ccccc1c2=O ?
VP16 counter: -4.1%; DT40 TDP1 no CPT: -7.2%; RORg inh: -12.8%[10 µM]; TDP1 cell CPT: -1.1%; TDP1 block: 5.0%

What do the screens show for `CCCN(Cc1ccccc1)C(=S)Nc1ccc(F)cc1`?
VP16 counter: -23.4%; DT40 TDP1 no CPT: -10.5%; RORg inh: 15.8µM*; TDP1 cell CPT: 13.3%; TDP1 block: -3.8%

What do the screens show for `COc1ccc(C2c3[nH]c4ccc(OC)cc4c3CCN2C(=O)Nc2ccccc2)cc1` (configuration not stated)?
DT40 TDP1 no CPT: inconclusive; TDP1 cell CPT: 23.1µM*; TDP1 block: 8.5%

How did CC12CCC3C(CCC4CC(O)CCC43C)C1CC=C2c1ccccc1 (configuration not stated) do in these assays?
VP16 counter: -5.2%; RORg inh: 8.1%; TDP1 block: 9.5%

Results for CN(C(=O)CSc1nnnn1-c1ccccc1)C1CCS(=O)(=O)C1 (configuration not stated) ?
VP16 counter: -9.0%; DT40 TDP1 no CPT: -0.9%; RORg inh: 12.2%; TDP1 cell CPT: 1.2%; TDP1 block: 10.0%

How did O=C(NC1=NCCS1)c1cccc(N2C(=O)c3ccccc3C2=O)c1 do in these assays?
VP16 counter: 1.0%; DT40 TDP1 no CPT: -4.3%; RORg inh: -17.9%; TDP1 cell CPT: 0.9%; TDP1 block: 6.2%

What do the screens show for `COc1ccc(Nc2c(-c3ccc(Cl)cc3)nc3cnccn23)cc1OC`?
DT40 TDP1 no CPT: inconclusive; TDP1 cell CPT: -3.1%; TDP1 block: 14.7%

How did CC(C)N=C1NN=C(c2cccs2)C(CC(=O)O)S1 (configuration not stated) do in these assays?
VP16 counter: 0.7%; DT40 TDP1 no CPT: -21.5%; RORg inh: inconclusive; TDP1 cell CPT: -29.9%; TDP1 block: -5.5%

What do the screens show for `CCOc1cc(S(=O)(=O)NC2CCCCCC2)ccc1F`?
VP16 counter: -3.8%; DT40 TDP1 no CPT: inconclusive; RORg inh: 0.9%; TDP1 cell CPT: 20.6µM*; TDP1 block: -13.1%

What do the screens show for `CCOC(=O)N1CCC(N(CCN(C)C)C(=S)Nc2cccc(Cl)c2)CC1`?
VP16 counter: -16.5%[10 µM]; DT40 TDP1 no CPT: 0.8%; RORg inh: -38.8%; TDP1 cell CPT: inconclusive; TDP1 block: 7.9%

What do the screens show for `O=C(NCC1CCCO1)C(C(=O)c1ccc(F)cc1)n1ccccc1=O` (configuration not stated)?
VP16 counter: inconclusive; DT40 TDP1 no CPT: 23.1µM*; RORg inh: 2.4%; TDP1 cell CPT: inconclusive; TDP1 block: -1.0%

How did COc1cc(CSC)nc(-c2ccccc2)n1 do in these assays?
VP16 counter: -12.3%; DT40 TDP1 no CPT: -9.3%; RORg inh: -19.9%; TDP1 cell CPT: 3.2%; TDP1 block: -0.5%

How did O=S(=O)(c1ccccc1)c1nc(-c2cccc(Cl)c2)oc1NCc1ccccc1 do in these assays?
DT40 TDP1 no CPT: 25.9µM*; TDP1 cell CPT: inconclusive

How did CC(C)CC1c2[nH]c3ccccc3c2CCN1C(=O)CCC(=O)N(C)C (configuration not stated) do in these assays?
VP16 counter: inconclusive; DT40 TDP1 no CPT: inconclusive; RORg inh: 25.4%; TDP1 cell CPT: -2.4%; TDP1 block: 3.7%

Results for COCCNC(=O)C1(C)CCCN(Cc2ccc(OC)cc2)C1 (configuration not stated) ?
DT40 TDP1 no CPT: -10.8%; TDP1 cell CPT: -33.6%
